CYP2C9 activ: human CYP2C9 activators, primary screen, biochemical, luminescence; Cytochrome P450 2C9 (Homo sapiens), P11712; 96,000 compounds, 1.4% hits; recombinant CYP2C9, luciferin-H conversion; hits give high values; factor 1 = untreated enzyme, 0 = blocked; activation factor at 5 µM;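 active = activation factor of 2 or more for CYP2C9 at a 5 µM dose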
Target sequence (P11712 whole entry, looked up): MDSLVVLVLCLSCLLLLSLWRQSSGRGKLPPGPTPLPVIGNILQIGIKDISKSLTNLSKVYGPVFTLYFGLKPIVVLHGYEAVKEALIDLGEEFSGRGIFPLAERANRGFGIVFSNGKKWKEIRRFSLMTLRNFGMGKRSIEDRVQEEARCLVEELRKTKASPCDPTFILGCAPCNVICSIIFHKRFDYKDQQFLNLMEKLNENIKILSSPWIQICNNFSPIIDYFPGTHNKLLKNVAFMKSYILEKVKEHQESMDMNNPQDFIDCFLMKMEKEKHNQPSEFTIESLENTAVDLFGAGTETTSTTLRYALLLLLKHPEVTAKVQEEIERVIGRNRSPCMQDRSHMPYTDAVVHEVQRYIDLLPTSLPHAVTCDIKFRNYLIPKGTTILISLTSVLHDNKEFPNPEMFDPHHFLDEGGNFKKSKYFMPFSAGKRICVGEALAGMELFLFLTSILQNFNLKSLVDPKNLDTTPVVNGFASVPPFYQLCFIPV
PLAP act: PLAP enzyme activators, biochemical, luminescence, HTS; Alkaline phosphatase, placental type (Homo sapiens), P05187; purified PLAP enzyme, luminescent substrate read-out; hits give high values; activation fold at 20 µM; 96,000 compounds, 1.2% hits; in the data active = activation fold above about 2
CYP2C19 act: human CYP2C19 activators, primary screen, biochemical, luminescence | Cytochrome P450 2C19 (Homo sapiens), P33261 | recombinant CYP2C19, luciferin-H EGE luminescence; hits give high values; 0 = fully inhibited enzyme, 1 = untreated enzyme | activation factor at 5 µM | 96,000 tested, under 10 active | AID 1025, 2008;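 active = activation factor of at least 2 at 5 µM in the primary screen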
CYP2C9 inh: blockers of cytochrome P450 2C9 activity – biochemical, luminescence, ADME assay, primary screen; CYP2C9 Supersomes, luciferin-H conversion; inhibition, % at 5 µM; 96,000 compounds, 20% hits; AID 777, 2007;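 active = blocking of liver enzyme CYP2C9 beyond about 50% at 5 µM, limit read from the data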
CYP2C19 inhib: blockers of cytochrome P450 2C19 activity – biochemical, luminescence, ADME assay, primary screen | P33261 | CYP2C19 Supersomes, luciferin-H EGE luminescence, 30 min | inhibition, % at 5 µM | 96,000 compounds, 21% hits | AID 778, 2007;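 active = CYP2C19 inhibition above a set limit at 5 µM in the primary screen, cut at about 50% in these data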
Hits are given with their value; . = inactive. Hits are enriched below; roughly 31% of the tested compounds scored in any of these assays.

SMILES	CYP2C9 activ	PLAP act	CYP2C19 act	CYP2C9 inh	CYP2C19 inhib
O=S(=O)(c1ccc(Cl)cc1)n1ccc(-c2cccc(OCc3c(F)cccc3Cl)c2)n1	.	.	.	60	.
O=C(NCc1ccc(F)cc1)c1cc2n(n1)C(C(F)(F)F)CC(C1CC1)N2 (configuration not stated)	.	.	.	.	.
CC(C)CC(=O)N1CCN(Cc2cccc(F)c2)CC1	.	.	.	.	59
COC(=O)c1ccc(-c2nc(-c3ccc(Br)o3)no2)cc1	.	.	.	.	.
CCCCN(CC)CCCNC(=O)CC1Oc2ccccc2NC1=O (configuration not stated)	.	.	.	.	.
CN(CC(=O)N1CCN(c2ccc(F)cc2)CC1)S(=O)(=O)c1ccc(F)cc1	.	.	.	.	.
CC1(c2ccccc2)NC(=O)N(CC(=O)NC(=O)NC2CCCC2)C1=O (configuration not stated)	.	.	.	.	52.6
Cc1ccc(OCCn2c(C)c(/C=N/n3cnnc3)c3ccccc32)cc1	.	.	.	89	86
Cc1c(C(=O)OCCOC(C)C)[nH]c2c1C(=O)CC(C)(C)C2	.	.	.	70.3	58.2
COc1ccc(C(=O)N2CCOCC2)cc1Br	2.3	.	.	.	.
Cc1ccc(N(CCCCN2C(=O)c3ccccc3C2=O)C(=O)c2cccc([N+](=O)[O-])c2)cc1	.	.	.	61	64
O=C(Nc1cccc(C(F)(F)F)c1)c1cnc2n(c1=O)CCS2	.	.	.	.	.
CC(C)Oc1ccc(NC(=O)c2ccncc2)cc1	.	.	.	89.8	86.6
COc1ccc2ccc(Oc3ncccn3)cc2c1	.	.	.	.	.
CCn1c(SCC(=O)N2CCN(c3ccccc3)CC2)nnc1-c1c[nH]c2ccccc12	.	.	.	.	64.0
O=C(NCc1ccccc1)N1CCC(n2cnc3cc(F)ccc32)CC1	.	.	.	.	.
CN1CCN(C(=O)c2cn(-c3ccccc3)nc2-c2cccnc2)CC1	.	.	.	.	.
Cc1cc(C)c(S(=O)(=O)N(CC(=O)N2CCOCC2)C2CCCCC2)c(C)c1	.	.	.	75.0	.
CC(C)(C)C1(c2ccccc2)NC(=O)N(CC(=O)N2CCOCC2)C1=O (configuration not stated)	.	.	.	.	.
COCCn1c(SCc2cccnc2)nnc1-c1ccco1	.	.	.	.	.
COc1cc(-c2nnc(SCC(=O)Nc3ccc4c(c3)OCCO4)o2)cc(OC)c1OC	.	.	.	75	.
CC(=O)Nc1ccc(-c2nnc(SCc3ccc(C)cc3)n2C)cc1	.	.	.	.	.
C#CCOC(=O)CCCNc1ccc([N+](=O)[O-])cc1[N+](=O)[O-]	.	.	.	58	62
COC(=O)C1=C(C)N(c2ccc(OC)c(OC)c2)C(=O)C1	.	.	.	74	.
N#CCc1ccc(C(=O)c2ccccc2F)s1	.	.	.	.	.
SMILES	CYP2C9 activ	PLAP act	CYP2C19 act	CYP2C9 inh	CYP2C19 inhib
CCCN(Cc1cc2cc(OC)ccc2[nH]c1=O)C(=O)c1ccncc1	.	.	.	.	68
Cc1sc(NC(=O)CSc2nnc(-c3ccc(F)cc3)o2)c(C#N)c1C	.	.	.	72	70
CCOC(=O)COn1c(SCC(=O)OCC)nc2ccccc2c1=O	.	.	.	.	53.4
COC(=O)c1ccc(CSc2nnc(NC(=O)C3CCCO3)s2)cc1 (configuration not stated)	.	.	.	70.4	.
O=C(Nc1ccccc1)N(CCCN1CCOCC1)Cc1ccccc1F	.	.	.	.	.
CCCCOC(=O)Nc1ccc(C)c(Cl)c1	.	.	.	.	.
C=CCn1c(CCC(=O)Nc2ccc(C)c(Cl)c2)nnc1SCC(=O)Nc1ccccc1C	.	.	.	64	.
COc1cc(NC(=O)Cn2c(-c3cncs3)nc3ccccc32)cc(OC)c1OC	.	.	.	56.1	.
CCCn1c(NC(=O)c2cccc(S(=O)(=O)N3CCCC3)c2)nc2ccccc21	.	.	.	.	.
CSc1oc(-c2ccccc2)nc1S(=O)(=O)c1ccc(C)cc1	.	.	.	.	.
Cc1ccc(NC(=S)C2=C(O)c3sccc3N(C)S2(=O)=O)cc1	.	.	.	95.0	.
Cc1nn(-c2ccccc2)c(C)c1C(=O)OCC(=O)N1c2ccccc2NC(=O)C1(C)C	.	.	.	.	.
COc1ccc(Cl)cc1Nc1nc(-c2sc(NC(=O)CC(C)C)nc2C)cs1	.	.	.	52	.
c1ccc(CCn2nnnc2C(c2cccs2)N2CCN(Cc3ccc4c(c3)OCO4)CC2)cc1 (configuration not stated)	.	.	.	52.2	55.8
Cc1onc(-c2ccccc2)c1C(=O)Nc1cccnc1	.	.	.	50	.
CN1CCN(C(=O)c2cc3c(n(-c4ccccc4)c2=O)CC(C)(C)CC3=O)CC1	.	.	.	.	.
O=C(c1ccco1)N1CCN(c2ccc(S(=O)(=O)N3CCCC3)cc2)CC1	.	.	.	.	.
CCN(CC)C(=O)CCNS(=O)(=O)c1ccc(C)cc1	.	.	.	.	.
CCn1c(SCC(=O)Nc2nc(C)c(C)s2)nnc1-c1cccnc1	.	.	.	.	.
COc1ccc(S(=O)(=O)N2CCN(CC(=O)Nc3ccc(F)c(F)c3)CC2)cc1	2.2	.	.	.	70
Cc1cc(NC(=O)Cn2nc(C(F)(F)F)c3c2CCC3)n(-c2ccccc2)n1	.	.	.	61.7	80.0
O=C(COC(=O)c1cccs1)Nc1ccccc1	.	.	.	.	56.7
Cc1c(C(=O)COC(C)(C)C)[nH]c2ccccc12	.	.	.	.	54.7
COC(=O)c1ccccc1NC(=O)CSc1nc(NC(=O)c2ccccc2)c2c(C)c(C)oc2n1	.	.	.	87	69
CCOC(=O)c1c(-c2ccccc2)csc1NC(=O)c1nn(CC)cc1Br	.	.	.	.	.
SMILES	CYP2C9 activ	PLAP act	CYP2C19 act	CYP2C9 inh	CYP2C19 inhib
CCc1ccccc1NC(=S)N1CCC(C(=O)c2ccc(F)cc2)CC1	.	.	.	.	.
CCn1c(CC(=O)Nc2ccccc2F)nnc1SCC(=O)N1CCN(c2ccccc2)CC1	.	.	.	.	.
CCC(C)NC(=O)CS(=O)Cc1nc(-c2ccccc2C)oc1C (configuration not stated)	.	.	.	.	.
O=C(CSCc1nc2ccccc2[nH]1)N1CCN(c2cccc(Cl)c2)CC1	.	.	.	.	.
CCC12CC3CC(C1)CC(C(=O)O)(C3)C2	.	.	.	.	.
Cc1oc(-c2ccccc2)nc1Cn1cccc1C1=NC(c2ccccc2)CO1 (configuration not stated)	.	.	.	82	84
CCOC(=O)c1[nH]c2c(c1C)C(=O)CC(c1ccco1)C2 (configuration not stated)	.	.	.	59.8	.
CCOC(=O)Cn1c(=O)c2c(nc3n2CCN3Cc2ccccc2)n(C)c1=O	.	.	.	.	.
Cc1noc(C)c1CSCC(=O)NC1=NCCS1	.	.	.	.	.
